Screens: PubChem, National Center for Advancing Translational Sciences (NCATS)
Compounds with a hit are over-represented: about 13% of the library has one in this group of screens.
G9a block: qHTS Assay for Inhibitors of Histone Lysine Methyltransferase G9a | G9a H3K9 monomethylation, AlphaScreen, 2 h | AID 504332, 2011 | 350,000 compounds, 8.8% hits | Potency, µM (doses to about 102 µM), without a hit: top-dose activity, negative = inhibition, usual class: inhibitors; also: potency is read from the fitted curve at half-maximal effect; % is scaled to controls: 0 for no effect and ±100 for the full control effect; nearly all actives have a fitted effect of over 75% in size
Target sequence (Q96KQ7 913-1193 limits assumed): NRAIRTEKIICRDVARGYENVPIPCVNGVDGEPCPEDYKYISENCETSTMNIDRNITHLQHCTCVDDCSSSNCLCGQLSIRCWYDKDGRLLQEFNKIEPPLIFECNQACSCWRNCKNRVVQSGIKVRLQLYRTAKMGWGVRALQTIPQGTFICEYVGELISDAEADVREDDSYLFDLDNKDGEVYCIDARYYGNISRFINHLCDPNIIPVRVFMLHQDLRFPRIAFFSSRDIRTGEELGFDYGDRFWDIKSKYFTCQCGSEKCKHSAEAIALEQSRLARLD
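G9a (20 nM) preincubated 15 min RT with compounds, then 500 nM biotinylated H3K9 peptide and 20 uM SAM added; 2 h RT reaction. Monomethyl-H3K9 product detected by AlphaScreen with anti-H3K9me1 antibody, streptavidin donor and anti-rabbit IgG acceptor beads.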
KDM4E inh: qHTS Assay for Inhibitors of Human Jumonji Domain Containing 2E (JMJD2E) | Lysine-specific demethylase 4E (Homo sapiens), B2RXH2 | JMJD2E catalytic domain, FDH-coupled NADH fluorescence (FDH is formaldehyde dehydrogenase) | Potency, µM (highest dose often 57.1 µM), for inactives: top-dose activity change, negative = inhibition, hits mostly inhibitors | 230,000 compounds, 1.6% hits; active = well fitted inhibition curve with a large enough effect, not every such curve was filed as active; inconclusive = small, poorly fitted or top-dose-only effect, or another doubt; inactive = no such curve, though single readings can be large or run the other way;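 also: potency is read from the fitted curve at half-maximal effect; 0% = wells with enzyme and -100% = buffer wells without enzyme; nearly all actives have a fitted effect of over 50% in size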
miR-21 act: qHTS Assay for Modulators of miRNAs and/orActivators of miR-21; 340,000 tested, under 10 active; Potency, µM (titrated, usually from 38.3 µM), inactives show at the highest dose activity change, positive = activation, hits mostly activators; HeLa miR-21 FLuc reporter, luciferase, 48 h;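 also: % of control where 0% means no effect; miR-21 action dims this reporter so a rising signal means less miR-21 action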
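Luminescence from a firefly luciferase reporter carrying a miR-21 binding site downstream, stably expressed under a CMV promoter in HeLa cells that make miR-21 endogenously, reports miRNA modulation after 48 h compound exposure up to approximately 40uM final.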
Sfp inh: qHTS Assay for Inhibitors of Bacillus subtilis Sfp phosphopantetheinyl transferase (PPTase); 310,000 compounds, 3.5% hits; Potency, µM, for the others: largest response in the series, negative = inhibition, usual class: inhibitors; AID 1490, 2009; Biochemical Sfp PPTase activity, qHTS; 4'-phosphopantetheinyl transferase ffp (Bacillus subtilis), Q9F4F7;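 also: the enzyme is Sfp with the accession as filed and its product quenches rhodamine fluorescence; potency is read from the fitted curve at half-maximal effect; 0% = enzyme reaction without inhibitor and -100% = no enzyme wells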
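Step 1, compound plus 15 nM Sfp-PPTase, 15 min, room temperature. Step 2, add rhodamine-CoA (5 uM) and BHQ-2-YbbR (12.5 uM). Step 3, read 525/598 nm fluorescence at 0 and 30 min.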
ALDH1A1 inh: qHTS Assay for Inhibitors of Aldehyde Dehydrogenase 1 (ALDH1A1) | Aldehyde dehydrogenase 1A1 (Homo sapiens), P00352 | Purified ALDH1A1, NADH fluorescence, propionaldehyde substrate | Potency, µM (series often up to 75.3 µM), for inactives: top-dose activity, negative = inhibition, usual class: inhibitors | 220,000 compounds, 7.3% hits; active = well fitted inhibition curve with a large enough effect, not every such curve was filed as active; inconclusive = small, poorly fitted or top-dose-only effect, or another doubt; inactive = no such curve, though single readings can be large or run the other way;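 also: potency is read from the fitted curve at half-maximal effect; plate controls were no enzyme wells and a reference inhibitor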
Target sequence (P00352 whole entry, looked up): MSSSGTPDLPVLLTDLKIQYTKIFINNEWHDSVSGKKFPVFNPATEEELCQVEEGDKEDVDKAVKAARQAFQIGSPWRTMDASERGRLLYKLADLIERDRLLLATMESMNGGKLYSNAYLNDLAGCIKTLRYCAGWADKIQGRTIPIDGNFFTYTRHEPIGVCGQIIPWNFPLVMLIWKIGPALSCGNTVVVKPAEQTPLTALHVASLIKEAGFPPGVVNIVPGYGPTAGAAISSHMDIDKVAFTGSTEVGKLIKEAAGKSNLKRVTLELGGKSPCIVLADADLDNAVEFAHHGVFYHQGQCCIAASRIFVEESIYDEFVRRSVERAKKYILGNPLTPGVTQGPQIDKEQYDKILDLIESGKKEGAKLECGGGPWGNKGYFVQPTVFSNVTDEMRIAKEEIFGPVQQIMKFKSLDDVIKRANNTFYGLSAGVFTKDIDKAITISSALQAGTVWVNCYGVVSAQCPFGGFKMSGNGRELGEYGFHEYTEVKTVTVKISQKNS
Lamin A splicing: qHTS Assay for Modulators of Lamin A Splicing | Potency, µM (titrated, usually from 46.1 µM), without a hit: at the highest dose ratio change, negative = inhibition, usual class: inhibitors | HeLa LMNA splicing GFP/RFP minigene ratio, 48 h | 200,000 compounds, 0.01% hits; active = well fitted inhibition curve with a large enough effect in the signal ratio, with a control signal flat, not every such curve was filed as active; inconclusive = small, poorly fitted or top-dose-only effect, or effect the other way, or a change in a side signal; the % refers to the signal ratio; also: potency is read from the fitted curve at half-maximal effect; % is scaled to controls: 0 for no effect and ±100 for the full control effect
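Read-out is the ratio of GFP to DsRed2 object intensity, acquired by 488 nm laser-scanning cytometry on HeLa lamin A-EGFP minigene reporter cells. Compound incubation 48 hrs at 37 °C in Opti-MEM with 2% FBS; DMSO 0.5% final.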
Active calls of the source: *; ? = inconclusive; . = no result shown; [ ] = remark or other dose. Unless noted, calls follow the shape of the dose curve; as a rule, active = well fitted curve in the direction sought with a large enough effect; inconclusive = small, poorly fitted or top-dose-only effect, or another doubt; inactive = no such curve, though single readings can be large; an effect the other way counts as inactive or inconclusive.

SMILES	G9a block	KDM4E inh	miR-21 act	Sfp inh	ALDH1A1 inh	Lamin A splicing
CC(CNC(=O)Cc1ccc(NC(=O)N2CCSc3ncccc32)cc1)c1ccccc1 (stereo unspecified)	-28.8%[59 µM]	.	8.4%	.	.	.
CCc1ccccc1NC(=O)CN1C(=O)C2CCCN2c2ccc(S(=O)(=O)N(CC)CC)cc21 (stereo unspecified)	?	.	-3.3%	.	.	.
COc1ccc(S(=O)(=O)N2CCC(C(=O)NC3CC3)CC2)cc1	-8.6%	.	-1.0%	-2.8%	.	.
Nc1nc(O)c(Sc2ccccc2[N+](=O)[O-])c(=O)[nH]1	39.8µM*	.	-0.2%	-6.8%	.	.
CSc1nc(N)c2ncn([C@H]3O[C@H](COP(=O)(O)OP(=O)(O)OP(=O)(O)O)[C@@H](O)[C@@H]3O)c2n1	.	-25.5%	.	-6.9%	-1.4%	.
CC(=O)Nc1ccc(NC(=O)c2ccc(-c3ccc([N+](=O)[O-])cc3)o2)cc1	.	.	0.1%	-12.7%	.	.
O=S(=O)(Nc1ncccn1)c1ccc(NC(=S)N2CCN(Cc3ccc(F)cc3Cl)CC2)cc1	-2.2%	.	-7.1%	15.4%	.	.
Cc1cnc(C(=O)N2CCCC(C(=O)c3ccc(C(C)(C)C)cc3)C2)cn1 (stereo unspecified)	-35.2%	-2.8%	-5.9%	3.7%	12.6µM*	.
CC(C)c1ccc(NC2CCCN(C(=O)c3cccnc3)C2)cc1 (stereo unspecified)	79.4µM*	.	2.3%	-1.5%	.	.
N#Cc1c(-n2cccc2/C=N/O)sc2c1CCCC2	?	5.7%	0.3%	15.4%	0.7%	?
O=C(Nc1ccccn1)c1ccc2nc(-c3ccccc3)c(-c3ccccc3)nc2c1	?	?	-16.0%	-1.4%	11.2µM*	.
COc1cc2c(cc1OC)-c1nnc(C)n1C(C)(C)C2	-3.0%[12.7 µM]	?	-9.3%	11.8%	-2.0%	?
Cc1ccc(CNC(=O)c2ccc3c(O)c(S(=O)(=O)c4ccc(Cl)cc4)c(=O)[nH]c3c2)cc1	-6.1%[59 µM]	.	0.6%	.	.	.
Cc1ccc(C)c(S(=O)(=O)Nc2ccc(O)c3ccccc23)c1	28.2µM*	.	24.9%	70.8µM*	.	.
Nc1nnnn1CC(=O)N/N=C/c1ccccn1	8.8%	-16.0%	1.4%	35.5µM*	1.5%	.
CCCCc1c(O)nc(N2CCN(Cc3ccccc3)CC2)[nH]c1=O	39.8µM*	6.3%	-8.6%	5.8%	1.9%	-4.7%
Clc1ccc(/C=N/N2CCN(Cc3ccccc3Cl)CC2)cc1	?	4.6%	3.0%	-14.3%	-6.2%	?
O=C(c1ccc2c(c1)OCO2)[C@@H]1[C@@H]2C(=O)N(C3CCCCC3)C(=O)[C@@H]2C2c3ccccc3C=CN21 (stereo partly specified)	31.6µM*	?	-7.2%	-0.1%	3.55µM*	?
CC1=[N+](CC(=O)c2ccccc2)CCn2cccc21	31.6µM*	15.4%	-36.7%	0.5%	-5.4%	.
O=C(O)c1ncn(Cc2ccccc2)c1C(=O)O	10µM*	-7.8%	-0.8%	50.1µM*	0.7%	-0.7%
Cc1cccc(C)c1NC(=O)CSc1nc(C2CC2)nc2ccccc12	-7.4%	.	0.9%	-11.5%	.	.
Cc1ccc(N(C(=O)Cn2nnc(-c3ccc(C)o3)n2)C(C(=O)NC2CCCC2)c2ccncc2)cc1 (stereo unspecified)	11.2%	.	-5.2%	20.3%	.	.
O=C(Nc1cnn(Cc2ccc(Cl)cc2Cl)c1)c1noc2c1CCCC2	?	?	-0.9%	-15.4%	14.1µM*	?
Cc1ccc(-c2nn(-c3cccc(F)c3)cc2CN(Cc2nccn2C)C(C)C)o1	10µM*	?	-11.8%	39.8µM*	?	.
COc1ccc(/C=C/C(=O)c2ccccc2)cc1COc1ccccc1F	.	-4.8%	0.9%	89.1µM*	-2.3%	?
SMILES	G9a block	KDM4E inh	miR-21 act	Sfp inh	ALDH1A1 inh	Lamin A splicing
O=C(COc1ccccc1)NC(Cc1c[nH]c2ccccc12)C(=O)O (stereo unspecified)	35.5µM*	-1.2%	1.9%	-13.8%	-6.3%	-5.9%
COc1cccc(NC2=CC(c3ccc(C(C)C)cc3)N(c3cccc(OC)c3)C2=O)c1 (stereo unspecified)	?	.	-34.8%	.	.	.
Cc1ccc(NC(=O)c2cc(S(=O)(=O)N3CCCC(C)C3)cn2C)c(Br)c1 (stereo unspecified)	1.2%[59 µM]	.	3.7%	.	.	-5.8%[46 µM]
COCc1nc2ccccc2n1Cc1ccc(C(C)(C)C)cc1	6.0%[59 µM]	.	-44.9%	.	.	16.7%[46 µM]
Oc1c(C(O)(c2ccccc2)c2ccc3ccccc3c2O)ccc2ccccc12	.	.	.	.	-5.7%[13.5 µM]	.
CC[n+]1c(/C=C(\C)Nc2ccccc2)sc2ccccc21	?	-9.0%	-12.9%	56.2µM*	-6.8%	2.9%
Cc1nc(SCC(=O)Nc2nc3ccccc3s2)c(C#N)c(C)c1C	10µM*	?	?	50.1µM*	?	-3.1%
COc1ccc(-c2onc3ccc(Br)cc23)cc1	-6.2%	-7.1%	-12.8%	70.8µM*	-7.1%	12.7%
CCc1nc(C)cn1S(=O)(=O)c1cc(C)c(OC)cc1C	50.1µM*	-1.5%	-1.9%	-3.5%	10.1%	1.4%
O=c1cc(N2CCc3ccccc32)[nH]c(=O)n1-c1ccccc1Cl	-33.5%	3.5%	-4.4%	2.0%	-6.8%	3.8%[9.22 µM]
COc1ccc(Cl)cc1NC(=S)NC1CCCC1	.	.	1.2%	2.1%	.	.
O=C(CSc1nc2ccccc2o1)N1CCN(C(=O)c2ccco2)CC1	-5.6%[59 µM]	2.3%	5.3%	3.5%	12.6µM*	-10.2%
Cc1ccc(NC(=O)Cn2nc3c(cc2=O)CCCC3)cc1Cl	4.6%[59 µM]	.	-1.1%	.	.	-17.6%[46 µM]
CC(=O)c1c(C)c(C)c2n1CCn1c(C)ccc1-2	6.31µM*	22.4µM*	-0.8%	-19.2%	.	-19.1%[46 µM]
COc1ccc(C(=O)NC(=S)Nc2nnn(C)n2)cc1	3.55µM*	-4.4%	-7.9%	56.2µM*	11.2µM*	-9.6%
Cc1nn(C)cc1CN(C)C(=O)c1cc2nc(-c3ccco3)cc(C(F)(F)F)n2n1	?	?	-28.9%	35.5µM*	?	0.4%
COc1ccc(NC(=O)c2ccc(-c3cccc(Cl)c3C)o2)cc1	-27.5%[59 µM]	.	-19.6%	.	.	.
Cc1cccc(C)c1OCCOCCN1CCN(C)CC1	-42.1%[59 µM]	?	-3.2%	-19.5%	?	-5.6%
CC1(C)Cc2c(sc3ncnc(NNC(=S)NCc4ccccc4)c23)CO1	?	2.1%	21.9%	3.2%	1.41µM*	?
